# High-throughput results: PubChem, National Center for Advancing Translational Sciences (NCATS)
# BRCA1 expr up: increases BRCA1 expression | MCF7-BRCA1-FFLuc reporter, luminescence, 48 h; response scale: scaled: vehicle 0%, 10 µM genistein 100% | 1.1% of 380,000 active | Potency, µM (top dose mostly 46.1 µM), without a hit: top-dose activation, most hits filed as activators; active means well fitted activation curve with a large enough effect; inconclusive means small, poorly fitted or top-dose-only effect; inactive means no such curve, though single readings can be large or run the other way; further: potency means the concentration at half of the fitted maximal effect; nearly all actives have a fitted effect of over 80% in size
#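 Luminescence from a BRCA1-driven firefly luciferase in MCF7 cells was the read-out, taken 15 min after substrate addition following 48 h compound exposure at 37 °C. Data were normalized to a 10 microM genistein control and DMSO vehicle.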
# TRPML1 inh: human mucolipin-1 channel inhibition; AID 624415; 0.02% of 390,000 active; TRPML1-inducible cells, Ca2+ dye fluorescence, FDSS; active compounds read low; inhibition of EC80 agonist-evoked calcium signal; Q9GZU1; activity change, negative = inhibition, % (test concentration not listed); in the data active means activity change below about -50%; inconclusive means between about -30% and that limit;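 further: stimulus is agonist 54-4 at its EC80 concentration; on the % scale 0 is the no-effect control and ±100 the full control effect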
#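 Calcium fluorescence in TRPML1-DL cells induced overnight with Tet: a 110 s read after compound pin addition, then a 110 s antagonist read after challenge with 54-4 at 4 uM final (EC80).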
# TRPML1 ag: human mucolipin-1 channel agonism | Q9GZU1 | TRPML1-expressing cells, Ca2+ dye fluorescence, FDSS | activation, % (test concentration not listed) | 0.12% of 410,000 active | AID 624414; further: 0% is about no effect
#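 TRPML1-DL cells, Tet-induced overnight (~16 h, 37 degrees C), loaded 45-90 min at room temperature with Ca8 no-wash calcium dye plus quencher. FDSS fluorescence: 10 s baseline, compound pin-transfer, 110 s agonist read, then EC80 54-4 (4uM final) and 110 s antagonist read.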
# PKM2 activator: PKM2 (human) enzyme activation; P14618; purified PKM2, Kinase-Glo ATP luminescence, activation; response scale: 0% is enzyme alone, no compound; Potency, µM (titrated, usually from 57.5 µM), for inactives: top-dose activation, actives largely listed as activators; 0.34% of 260,000 active; AID 1631; active means well fitted activation curve with a large enough effect; inconclusive means small, poorly fitted or top-dose-only effect; inactive means no such curve, though single readings can be large or run the other way; further: potency means the concentration at half of the fitted maximal effect; on the % scale 0 is the no-effect control and ±100 the full control effect; nearly all actives have a fitted effect of over 55% in size
# Target sequence (P14618 whole entry, looked up): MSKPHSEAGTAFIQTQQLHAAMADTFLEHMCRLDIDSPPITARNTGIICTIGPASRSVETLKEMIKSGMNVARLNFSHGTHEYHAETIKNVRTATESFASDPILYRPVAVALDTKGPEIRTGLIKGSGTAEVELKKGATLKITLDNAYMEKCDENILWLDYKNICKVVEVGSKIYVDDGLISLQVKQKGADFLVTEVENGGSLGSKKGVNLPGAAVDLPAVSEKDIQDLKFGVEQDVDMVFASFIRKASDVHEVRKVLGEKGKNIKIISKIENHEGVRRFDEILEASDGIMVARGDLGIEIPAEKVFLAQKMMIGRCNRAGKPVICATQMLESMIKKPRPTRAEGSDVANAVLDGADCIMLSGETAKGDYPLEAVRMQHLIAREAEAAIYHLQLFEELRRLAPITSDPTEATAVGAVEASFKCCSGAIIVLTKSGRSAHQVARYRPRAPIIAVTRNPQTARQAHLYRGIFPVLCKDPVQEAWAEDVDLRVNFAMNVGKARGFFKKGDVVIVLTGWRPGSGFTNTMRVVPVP
#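 Kinase-Glo luminescence reports ATP generated from ADP (0.1 mM) and PEP (0.5 mM) by purified hPK-M2 after 1 h at room temperature, pH 7.2 imidazole buffer; intermediate enzyme activity allows detecting inhibitors and activators.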
# IL2 activator: activators of IL-2; IL-2 activation reporter assay, cell-based qHTS; stimulated with anti-CD3/CD4/CD28 beads; in transgenic mouse T cells; activation, % (series mostly up to about 46 µM); 0.065% of 360,000 active; further: 0% is about no effect
#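 Unstimulated transgenic mouse T cells preincubated 60 min with compound, then stimulated with anti-CD3/anti-CD4-coated beads plus anti-CD28 for 18 h at 37 degrees C. IL-2 response read as EGFP and DsRed fluorescence by plate cytometry.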
# TSG101-PTAP inh: blocks PTAP/TSG101 interaction to inhibit HIV-1 budding; Q99816; Fluorescence polarization, FITC-PTAP peptide / Tsg101 binding; Potency, µM (top dose mostly 115 µM), without a hit: at the top dose activity change, negative = inhibition, usual class: inhibitors; 340,000 tested, under 10 active; active means well fitted inhibition curve with a large enough effect in the main read-out, with a control signal flat, not every such curve was filed as active; inconclusive means small, poorly fitted or top-dose-only effect, or effect the other way, or a change in a side signal; inactive means no such curve, though single readings can be large or run the other way; further: potency means the concentration at half of the fitted maximal effect; % of control where 0% means no effect
#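 FP read-out: FITC-PTAP peptide, 50 nM final, binding Tsg101 binding domain, 10 uM final; 20 min, r.t.; 10 mM HEPES pH 7.5, 0.15 M NaCl, 0.01% Tween 20, 3 mM EDTA, 0.1 mM TCEP.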
# * = called active by the depositor; ? = inconclusive; / = no result given. Hits are enriched below; roughly 1.3% of the tested compounds scored in any of these assays. Unless noted, no stated cut-off is given here; in the data, active means activation above about 50%; inconclusive means mostly about 30% to 49%; inactive means weaker than that.
SMILES,BRCA1 expr up,TRPML1 inh,TRPML1 ag,PKM2 activator,IL2 activator,TSG101-PTAP inh
Cc1ccc(-c2[nH]ncc2CNCc2ccc(CN(C)C)cc2)cc1,0%,/,0,/,/,/
Cc1ccc2sc(NC(=O)c3ccc4c(c3)OCCO4)nc2c1C,/,-4,-1,/,/,/
CCc1ccc(CNc2ccc3c(c2)ncn3C)cc1,?,14,0,-5%,-2,-2%
CCc1ccc(S(=O)(=O)c2nnn3c2nc(NCCNC(C)=O)c2ccccc23)cc1,-26%,-15,1,11µM*,1,-9%
O=C(Nc1ccncc1)c1cnn2c1NC(=C1CC1)C=C2C(F)F,13%,/,-1,/,/,/
COc1ccc(NC(=O)c2sc3nc(-c4cccnc4)ccc3c2N)cc1OC,27%,-13,0,3%,94*,?
CC(=O)c1ccc(N2C(=O)Nc3ccccc3S2(=O)=O)cc1,8%,-8,-1,/,/,/
CC(c1ccccn1)N(C)C(=O)c1ccc2nc(Cc3ccccc3F)oc2c1 (stereo not given),11µM*,0,-1,-12%,0,0%
COc1ccccc1C(=O)NCC(=O)N1CCN(c2ncccn2)CC1,5%,-4,-1,/,0,0%
COc1cccc(COC(=O)c2ccc3c(c2)NC(=O)C(C)S3)c1OC (stereo not given),-35%,10,1,/,0,-4%
COC(=O)c1ccc(COc2cccc(C)c2C)cc1,10µM*,-6,5,-4%,1,0%
Cc1ccc(C(=O)NNC(=S)NC(=O)c2ccc(Cl)cc2)cc1,-58%,-17,61*,-5%,-3,-3%
O=C(Nc1nccs1)c1cncc(Br)c1,3.5µM*,8,-1,/,0,-3%
O=C(CSc1nnnn1Cc1ccccc1)c1ccc(F)cc1,?,1,2,?,-2,-1%
Cc1ccc(C)c(OCc2nc3ccccc3[nH]2)c1,3.2µM*,10,1,0%,0,-6%
O=C(NC1CCCCC1)c1cc(-c2cccc(Cl)c2)on1,4.5µM*,-10,0,-4%,-2,-4%
Cc1ccnc2ccc(I)cc12,/,/,-1,/,/,/
CC(C)C[C@H](N)c1nnc(S(=O)(=O)Cc2ccc(F)cc2)o1,-100%,41,1,10µM*,-1,-6%
COc1ccc2nc(Cl)c(/C=N/Nc3ccccn3)cc2c1,3.2µM*,8,0,-13%,-2,2%
CCOC(=O)C1CCN(Cc2ccc(OCc3ccccc3)cc2)CC1,25%,-6,0,0%,0,0%
S=C(c1ccc(-c2cccc(Cl)c2)o1)N1CCCCC1,?,10,2,?,-2,-2%
N#C/C(=C/c1ccc(N2CCOCC2)o1)c1ccc(Cl)cc1,50%,9,13,1.3µM*,7,19%
CCCC[C@H]1CCCO[C@@](C(=O)NCc2ccc(C)o2)(C(F)(F)F)C1,/,27,0,/,/,/
COCc1nc2ccccc2n1Cc1ccc(C(C)(C)C)cc1,/,5,0,/,/,/
CC(C)OC(=O)c1ccc(NC(=O)C2C3CC4OC(=O)C2C4C3)cc1 (stereo not given),7.1µM*,5,0,-3%,-2,-3%
SMILES,BRCA1 expr up,TRPML1 inh,TRPML1 ag,PKM2 activator,IL2 activator,TSG101-PTAP inh
CCOC(=O)c1c(NC(C)=O)c2c3c(sc2n1Cc1ccc(Cl)cc1)CCCC3,/,-7,0,/,/,/
O=C1c2ccccc2-c2onc3ccc(NCCCn4ccnc4)c1c23,-53%,6,75*,5%,4,?
CC(=O)Nc1ccc2c(c1Br)Cc1ccccc1-2,3.2µM*,-8,0,/,0,-10%
CCOC(=O)c1csc(NC(=O)c2ccccc2)n1,4µM*,-5,0,-20%,-1,-1%
CCCNC(=O)CNC(=O)c1ccccc1OCC(=O)Nc1ccc(Br)cc1,-26%,/,0,/,/,/
Cc1ccc2c(c1)c(/C=C/c1cc[n+](C)cc1)c(C)n2C,-69%,3,6,/,4,?
CCOC(=O)CCn1c(=O)c2cccn2c2cccnc21,/,-9,1,/,/,/
COc1ccc(Cl)cc1-c1nc(-c2ccc(NC(=O)c3ccncc3)cc2)no1,-16%,21,-1,/,9,-1%
CN(C)c1ccc(/C=C/c2cc(Cl)nc3ccccc23)cc1,/,/,0,/,/,/
CC(CNC(=O)CCCn1c(=O)c2cccn2c2ccccc21)c1ccccc1 (stereo not given),/,5,3,/,/,/
CC(=O)Nc1ccc(-c2csc(Nc3ncccn3)n2)cc1,3.5µM*,5,-1,-1%,3,0%
O=C(NCCc1ccccc1Cl)c1ccc(Cn2c(=O)c3cccn3c3cccnc32)cc1,/,13,1,/,/,/
COc1ccc(CC(=O)Nc2ccc(S(=O)(=O)N3CCCC3)cc2)cc1OC,-28%,-2,0,/,-1,0%
Cc1ccc(S(=O)(=O)NCCNc2ccc([N+](=O)[O-])cc2C(F)(F)F)cc1,-1%,-2,1,?,1,-6%
CCN1C(=O)/C(=C/C=C2/SCCN2C)SC1=S,?,14,16,6%,-1,?
CC(=O)NNC(=S)NC(=O)c1ccc(C)cc1,-8%,7,-1,0%,1,-6%
O=C(O)c1cc(/C=C/c2ccc(N3CCOCC3)cc2)nc2ccccc12,0%,-26,2,-42%,1,-5%
CC(=O)ON(C(C)=O)c1ccc(/C=C2\C=Cc3ccccc32)cc1,71%,/,0,/,/,/
Cc1ccc(C(=O)NN=CC(=O)c2ccccc2)c(C)c1,?,3,0,/,1,-14%
O=C(CSc1ccccn1)c1ccc2c(c1)OCO2,7.1µM*,6,0,3%,-1,-1%
CC(=O)Nc1ccc(NC(=O)c2ccc(COc3ccccc3)cc2)cc1,39%,17,0,-5%,1,-10%
COc1ccccc1/C=N\Nc1ccccc1[N+](=O)[O-],10µM*,9,2,-1%,0,-1%
COc1ccc(S(=O)(=O)Nc2ccc3c(c2)OCO3)cc1,4%,-3,0,25µM*,1,-6%
CC(C)(C)NS(=O)(=O)c1ccc2c(c1)oc(=O)c1cc(S(=O)(=O)NC(C)(C)C)ccc12,0%,-1,0,-15%,-1,0%
Nn1c(SCc2ccccc2F)nnc1-c1cccnc1,8.9µM*,27,1,-1%,4,2%
